Source: PubChem BioAssay (NCI)
About 83,000 compounds went through this panel and 20% of them were active in at least one assay; those are over-represented in the sample as a whole.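 Cells were grown in 96-well plates and exposed to the test compound at a single concentration for 48 hours; results are reported as percent growth, with values below 10 considered active.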 Calls of active or inactive are those of the source.

Assays:
Assay in all cases: NCI-60 one-dose screen, 48 h (100 = growth as untreated, 0 = no growth, -100 = all killed)
Settings in all cases: 10 µM unless noted
DU-145 prostate = tested on: DU-145 prostate
K-562 leukemia = tested on: K-562 leukemia
MALME-3M melanoma = tested on: MALME-3M melanoma
MDA-MB-231 breast = tested on: MDA-MB-231 breast
RXF 393 renal = tested on: RXF 393 renal
SF-268 CNS = tested on: SF-268 CNS
SF-295 CNS = tested on: SF-295 CNS
SF-539 CNS = tested on: SF-539 CNS
UACC-257 melanoma = tested on: UACC-257 melanoma
M14 melanoma = tested on: M14 melanoma
HCT-15 colon = tested on: HCT-15 colon
HT29 colon = tested on: HT29 colon
SNB-75 CNS = tested on: SNB-75 CNS
SNB-19 CNS = tested on: SNB-19 CNS
U251 CNS = tested on: U251 CNS
PC-3 prostate = tested on: PC-3 prostate
SK-MEL-5 melanoma = tested on: SK-MEL-5 melanoma
UACC-62 melanoma = tested on: UACC-62 melanoma
LOX IMVI melanoma = tested on: LOX IMVI melanoma
SK-MEL-28 melanoma = tested on: SK-MEL-28 melanoma

Measured: growth

Cc1cc(NCc2cc(Nc3ccnc4cc(Cl)ccc34)ccc2F)nc(N2CCN(C)CC2)n1
active: K-562 leukemia -37.2% | MALME-3M melanoma -68.3% | MDA-MB-231 breast -43.9% | RXF 393 renal -27.1% | SF-295 CNS -60.9% | SF-539 CNS -75.3% | UACC-257 melanoma -59.7% | M14 melanoma -73.1% | HCT-15 colon -42.9% | HT29 colon -24.5% | SNB-75 CNS -50.9% | U251 CNS -28.2% | SK-MEL-5 melanoma -98% | UACC-62 melanoma -63.8% | LOX IMVI melanoma -86.6% | SK-MEL-28 melanoma -70%
inactive: DU-145 prostate 23.4% | SF-268 CNS 12.6% | SNB-19 CNS 29.7% | PC-3 prostate 21.5%

N#Cc1c(N2CCNCC2)nc2sc3cc(Cl)c(Cl)cc3n2c1=N
inactive: DU-145 prostate 122% | K-562 leukemia 77.4% | MALME-3M melanoma 119% | MDA-MB-231 breast 84.1% | RXF 393 renal 19.1% | SF-268 CNS 117% | SF-295 CNS 113% | SF-539 CNS 86.1% | UACC-257 melanoma 124% | M14 melanoma 106% | HCT-15 colon 122% | HT29 colon 98.7% | SNB-75 CNS 62.2% | SNB-19 CNS 98.5% | U251 CNS 107% | PC-3 prostate 94.2% | SK-MEL-5 melanoma 89.9% | UACC-62 melanoma 82.6% | LOX IMVI melanoma 93.5% | SK-MEL-28 melanoma 120%

O=C(COc1ccc(/C=C2\Oc3ccccc3C2=O)cc1)c1ccc(Cl)cc1
inactive: DU-145 prostate 119% | K-562 leukemia 93.7% | MALME-3M melanoma 111% | MDA-MB-231 breast 85.7% | RXF 393 renal 91.8% | SF-268 CNS 106% | SF-295 CNS 309% | SF-539 CNS 96.7% | UACC-257 melanoma 117% | M14 melanoma 108% | HCT-15 colon 106% | HT29 colon 107% | SNB-75 CNS 103% | SNB-19 CNS 94.3% | U251 CNS 104% | PC-3 prostate 98.2% | SK-MEL-5 melanoma 109% | UACC-62 melanoma 88.2% | LOX IMVI melanoma 95.8% | SK-MEL-28 melanoma 120%

COC(=O)[C@]12CC[C@@H](C)[C@H](C)[C@@H]1C1=CC[C@@H]3[C@@]4(C)C(C=O)=C[C@@](C)(COC(C)=O)C4=CC[C@@]3(C)[C@]1(C)CC2
inactive: SNB-75 CNS 15.7% | SNB-19 CNS 29.8% | PC-3 prostate 12.7%
active: DU-145 prostate -6.88% | K-562 leukemia 5.59% | MALME-3M melanoma -65.5% | MDA-MB-231 breast -26.6% | RXF 393 renal -58.9% | SF-268 CNS -3.01% | SF-295 CNS 0.263% | SF-539 CNS -50.8% | UACC-257 melanoma -41.3% | M14 melanoma -48.4% | HCT-15 colon -41.6% | HT29 colon -31.5% | U251 CNS -25.8% | SK-MEL-5 melanoma -36.6% | UACC-62 melanoma -11.1% | LOX IMVI melanoma -93.7% | SK-MEL-28 melanoma -60.2%

O=C(Cc1ccc(F)c(F)c1)Nc1cc(C2(C(F)(F)F)CC2)nn1Cc1ccccc1
inactive: DU-145 prostate 20.5% | K-562 leukemia 13.3% | SF-539 CNS 16.3% | M14 melanoma 20.2% | HT29 colon 17.6% | SNB-19 CNS 13.3% | SK-MEL-28 melanoma 18.6%
active: MALME-3M melanoma -37.7% | MDA-MB-231 breast -70.7% | RXF 393 renal -26.9% | SF-268 CNS 9.11% | SF-295 CNS -1.31% | UACC-257 melanoma -14.6% | HCT-15 colon 6.24% | SNB-75 CNS -14.9% | U251 CNS 4.6% | PC-3 prostate -6.07% | SK-MEL-5 melanoma -80.8% | UACC-62 melanoma -10.3% | LOX IMVI melanoma 5.44%

C[C@H](NC(=O)[C@@H]1CSSC[C@@H](NC(=O)c2nc3ccccc3cc2O)C(=O)NCC(=O)N1C)c1ccccc1
active: K-562 leukemia -30.9% | MDA-MB-231 breast -39.5% | RXF 393 renal -27.4% | SF-539 CNS 5.09% | M14 melanoma 0.586% | HT29 colon -28.2% | U251 CNS -7.49% | SK-MEL-5 melanoma 0.825% | LOX IMVI melanoma -74.5%
inactive: DU-145 prostate 32.2% | MALME-3M melanoma 49.9% | SF-268 CNS 17.6% | SF-295 CNS 77.6% | UACC-257 melanoma 60.9% | HCT-15 colon 42.1% | SNB-75 CNS 80.3% | SNB-19 CNS 35.4% | PC-3 prostate 54.7% | UACC-62 melanoma 16.7% | SK-MEL-28 melanoma 33.9%

O=C(Nc1cccc(Oc2nnc(Cl)c3ccccc23)c1)Nc1ccc(Cl)c(C(F)(F)F)c1
active: DU-145 prostate -5.14% | K-562 leukemia -8.66% | MALME-3M melanoma -49.9% | MDA-MB-231 breast -57.3% | RXF 393 renal -62.3% | SF-268 CNS -32.2% | SF-295 CNS -56.3% | SF-539 CNS -73.4% | UACC-257 melanoma -68.4% | M14 melanoma -62.8% | HCT-15 colon -64% | HT29 colon -75.9% | SNB-75 CNS -59.3% | SNB-19 CNS -5.9% | U251 CNS -75.4% | PC-3 prostate -38.1% | SK-MEL-5 melanoma -98.8% | UACC-62 melanoma -82.5% | LOX IMVI melanoma -93.2% | SK-MEL-28 melanoma -62.5%

CCOC(=O)c1csc(NC(=O)COc2cccc(/C=C3\Oc4cc(OC)ccc4C3=O)c2)n1
inactive: DU-145 prostate 102% | K-562 leukemia 52.1% | MALME-3M melanoma 109% | MDA-MB-231 breast 67.9% | RXF 393 renal 114% | SF-268 CNS 109% | SF-295 CNS 121% | SF-539 CNS 106% | UACC-257 melanoma 91.7% | M14 melanoma 111% | HCT-15 colon 79.2% | HT29 colon 101% | SNB-75 CNS 78.4% | SNB-19 CNS 83.4% | U251 CNS 79.2% | PC-3 prostate 78.3% | SK-MEL-5 melanoma 98.5% | UACC-62 melanoma 79% | LOX IMVI melanoma 66.7% | SK-MEL-28 melanoma 119%

CC(C)C(NC(=O)C1(NC(=O)OCc2ccccc2)CCCC1)C(=O)O (stereo not given)
inactive: DU-145 prostate 118% | K-562 leukemia 91.7% | MALME-3M melanoma 111% | MDA-MB-231 breast 105% | RXF 393 renal 134% | SF-268 CNS 111% | SF-295 CNS 112% | SF-539 CNS 111% | UACC-257 melanoma 89.2% | M14 melanoma 102% | HCT-15 colon 112% | HT29 colon 105% | SNB-75 CNS 92.3% | SNB-19 CNS 103% | U251 CNS 86.7% | PC-3 prostate 102% | SK-MEL-5 melanoma 102% | UACC-62 melanoma 106% | LOX IMVI melanoma 90.2% | SK-MEL-28 melanoma 107%

C=C1C(=O)O[C@H]2[C@H]1CC/C(COC(=O)C(=O)c1cn(C)c3ccc(OC)cc13)=C\CC[C@@]1(C)O[C@@H]21
inactive: SF-295 CNS 10.2%
active: DU-145 prostate -79% | K-562 leukemia 2.97% | MALME-3M melanoma -74.8% | MDA-MB-231 breast -58.4% | RXF 393 renal -94.8% | SF-268 CNS -40.6% | SF-539 CNS -66.9% | UACC-257 melanoma -72.1% | M14 melanoma -77.3% | HCT-15 colon -53.1% | HT29 colon -52.7% | SNB-75 CNS -76.7% | SNB-19 CNS -13.8% | U251 CNS -92.5% | PC-3 prostate -59.2% | SK-MEL-5 melanoma -100% | UACC-62 melanoma -84.8% | LOX IMVI melanoma -88.5% | SK-MEL-28 melanoma -65.3%

Cc1nc2c(c(N3CCCc4ccccc43)n1)CCC2
active: DU-145 prostate -8.95% | K-562 leukemia 4.8% | SF-295 CNS 9.59% | SF-539 CNS 1.1% | M14 melanoma -17.6% | HCT-15 colon 4.84% | HT29 colon 3.44% | U251 CNS 7.57% | SK-MEL-5 melanoma -49%
inactive: MALME-3M melanoma 54.2% | MDA-MB-231 breast 18.1% | RXF 393 renal 33% | SF-268 CNS 16.9% | UACC-257 melanoma 26.3% | SNB-75 CNS 20.4% | SNB-19 CNS 40% | PC-3 prostate 12.8% | UACC-62 melanoma 24.3% | LOX IMVI melanoma 21.2% | SK-MEL-28 melanoma 60.4%

COc1ccc(-c2nc3sccn3c2-c2cc(-c3cc(OC)c(OC)c(OC)c3)on2)cc1
inactive: DU-145 prostate 93.3% | K-562 leukemia 47.4% | MALME-3M melanoma 105% | MDA-MB-231 breast 80.9% | RXF 393 renal 110% | SF-268 CNS 98.2% | SF-295 CNS 109% | SF-539 CNS 73.7% | UACC-257 melanoma 141% | M14 melanoma 91.7% | HCT-15 colon 96.9% | HT29 colon 86.1% | SNB-75 CNS 77.4% | SNB-19 CNS 87.5% | U251 CNS 107% | PC-3 prostate 58.9% | SK-MEL-5 melanoma 68.7% | UACC-62 melanoma 89.1% | LOX IMVI melanoma 90.5% | SK-MEL-28 melanoma 127%

O=c1c2cc(F)ccc2sc2c(NCCN3CCCCC3)nc3ccccc3c12
active: K-562 leukemia -30.8% | M14 melanoma -61.7% | LOX IMVI melanoma -62.8% | SK-MEL-28 melanoma -14.9%
inactive: DU-145 prostate 53.5% | MALME-3M melanoma 58.5% | MDA-MB-231 breast 35.5% | RXF 393 renal 39.7% | SF-268 CNS 49.7% | SF-295 CNS 56% | SF-539 CNS 70.1% | UACC-257 melanoma 65.1% | HCT-15 colon 13.7% | HT29 colon 10.7% | SNB-75 CNS 37.3% | SNB-19 CNS 66.6% | U251 CNS 40.1% | PC-3 prostate 53.1% | SK-MEL-5 melanoma 70.1% | UACC-62 melanoma 36.7%

COc1ccc(OC)c2c1[nH]c(=O)c1c3ncccc3cn21
inactive: DU-145 prostate 26.3% | K-562 leukemia 32% | MALME-3M melanoma 60.2% | MDA-MB-231 breast 41.4% | RXF 393 renal 12.7% | SF-268 CNS 34.2% | SF-539 CNS 37.2% | UACC-257 melanoma 37.4% | M14 melanoma 39.7% | HCT-15 colon 22.8% | SNB-75 CNS 59.7% | SNB-19 CNS 30.3% | U251 CNS 22.5% | PC-3 prostate 33.6% | SK-MEL-5 melanoma 33.3% | UACC-62 melanoma 23.4% | SK-MEL-28 melanoma 64.3%
active: SF-295 CNS -3.56% | HT29 colon -9.43% | LOX IMVI melanoma 8.59%

O=C1/C(=C2/C=Nc3ccccc32)N(O)c2ccccc21
inactive: DU-145 prostate 73.7% | K-562 leukemia 19.6% | MALME-3M melanoma 56.3% | MDA-MB-231 breast 64.9% | RXF 393 renal 92.2% | SF-268 CNS 76% | SF-295 CNS 71% | SF-539 CNS 104% | UACC-257 melanoma 45% | M14 melanoma 87.4% | HCT-15 colon 49.5% | HT29 colon 100% | SNB-75 CNS 102% | SNB-19 CNS 93% | U251 CNS 84.9% | PC-3 prostate 51% | SK-MEL-5 melanoma 68% | UACC-62 melanoma 33.6% | LOX IMVI melanoma 33.5% | SK-MEL-28 melanoma 92.8%
